In PubChem BioAssay AID1159580 (chemical genetic matrix, 2015):
Among all 5,500 compounds or so, about 2,000 (36%) were called active. About 18% were inconclusive and are not listed. Rule as the data show it: active = normalized growth mostly below about 0.91 (no sharp cut-off); inconclusive = no clear call, values can overlap the other calls; inactive = mostly above about 0.92. This is one part of the list.

Experiment: chemical genetic growth profiling, strain panel (AID 1159580);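 also: tested at 20 µM; growth read once vehicle control cultures reached saturation at 30 °C; 1 = growth at the plate median or of vehicle wells; lower values mean less growth of the strain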
Conditions: S. cerevisiae deletion strains, growth OD
[1] = locus YDL101C, strain DUN1, stronger effect = lower value
[2] = locus YHR030C, strain SLT2, stronger effect = lower value

Measured: normalized growth

CCOC(=O)COc1ccc2c(c1)OC(C)(C)CC2=O
inactive: locus YAL013W, strain DEP1, stronger effect = lower value 0.998 | locus YBR229C, strain ROT2, stronger effect = lower value 0.994 | locus YCL061C, strain MRC1, stronger effect = lower value 0.964 | [1] 0.993 | locus YDL134C, strain PPH21, stronger effect = lower value 1.01 | locus YDR150W, strain NUM1, stronger effect = lower value 0.872 | locus YEL061C, strain CIN8, stronger effect = lower value 1.01 | locus YGR078C, strain PAC10, stronger effect = lower value 1 | locus YGR229C, strain SMI1, stronger effect = lower value 1.01 | [2] 0.947 | locus YHR087W, strain rtc3, stronger effect = lower value 0.976 | locus YJR043C, strain POL32, stronger effect = lower value 0.994 | locus YJR075W, strain HOC1, stronger effect = lower value 0.974 | locus YLR039C, strain RIC1, stronger effect = lower value 1.05 | locus YLR058C, strain SHM2 (second series), stronger effect = lower value 1 | locus YLR085C, strain ARP6, stronger effect = lower value 0.965 | locus YLR262C, strain YPT6, stronger effect = lower value 1.02 | locus YML094W, strain GIM5, stronger effect = lower value 1.02 | locus YMR219W, strain ESC1, stronger effect = lower value 0.988 | locus YMR263W, strain SAP30, stronger effect = lower value 1.01 | locus YMR307W, strain GAS1, stronger effect = lower value 0.986 | locus YNL128W, strain TEP1, stronger effect = lower value 1.01 | locus YNL153C, strain GIM3, stronger effect = lower value 0.966 | locus YNL298W, strain CLA4 (second series), stronger effect = lower value 1.01 | locus YNL322C, strain KRE1, stronger effect = lower value 1 | locus YNR030W, strain Alg12, stronger effect = lower value 1 | locus YPL055C, strain LGE1, stronger effect = lower value 0.849 | locus YPL241C, strain CIN2, stronger effect = lower value 0.953 | locus YPR135W, strain CTF4, stronger effect = lower value 1.03

Cc1oc2c(F)c(F)c(F)c(F)c2c1C(=O)ONC(N)c1ccc(OS(=O)(=O)N(C)C)cc1 (stereo not given)
inactive: locus YAR019C, strain CDC15, stronger effect = lower value 0.958 | locus YBL105C, strain PKC1, stronger effect = lower value 0.963 | locus YBR135W, strain CKS1, stronger effect = lower value 0.971 | locus YBR136W, strain MEC1, stronger effect = lower value 0.958 | locus YBR160W, strain CDC28, stronger effect = lower value 0.976 | locus YDL017W, strain CDC7, stronger effect = lower value 0.973 | locus YDL028C, strain MPS1, stronger effect = lower value 0.959 | [1] 0.985 | locus YDL108W, strain KIN28, stronger effect = lower value 0.978 | locus YDL132W, strain cdc53, stronger effect = lower value 0.982 | locus YDL214C, strain PRR2, stronger effect = lower value 0.969 | locus YDR052C, strain DBF4, stronger effect = lower value 0.971 | locus YDR054C, strain cdc34, stronger effect = lower value 0.976 | locus YDR226W, strain ADK1, stronger effect = lower value 0.969 | locus YDR477W, strain SNF1, stronger effect = lower value 0.946 | locus YER123W, strain YCK3, stronger effect = lower value 0.926 | locus YER133W, strain GLC7, stronger effect = lower value 0.958 | locus YFL009W, strain cdc4, stronger effect = lower value 0.962 | locus YFL029C, strain CAK1, stronger effect = lower value 0.958 | locus YFR003C, strain YPI1, stronger effect = lower value 0.968 | locus YFR019W, strain FAB1, stronger effect = lower value 0.937 | locus YFR028C, strain CDC14, stronger effect = lower value 0.963 | locus YGR040W, strain KSS1, stronger effect = lower value 0.949 | locus YGR052W, strain FMP48, stronger effect = lower value 1.03 | locus YGR092W, strain DBF2, stronger effect = lower value 0.989 | [2] 0.937 | locus YHR079C, strain IRE1, stronger effect = lower value 0.981 | locus YHR082C, strain KSP1, stronger effect = lower value 1.02 | locus YHR205W, strain SCH9, stronger effect = lower value 0.926 | locus YIL147C, strain SLN1, stronger effect = lower value 0.96 | locus YJL095W, strain BCK1, stronger effect = lower value 0.983 | locus YJL128C, strain PBS2, stronger effect = lower value 0.972 | locus YJL157C, strain FAR1, stronger effect = lower value 0.963 | locus YJR016C, strain ILV3, stronger effect = lower value 0.972 | locus YJR066W, strain TOR1 (second series), stronger effect = lower value 0.918 | locus YJR066W, strain TOR1, stronger effect = lower value 0.985 | locus YKL048C, strain ELM1, stronger effect = lower value 0.981 | locus YKL067W, strain YNK1, stronger effect = lower value 0.975 | locus YKL101W, strain HSL1, stronger effect = lower value 0.966 | locus YKL193C, strain SDS22, stronger effect = lower value 0.969 | locus YKL203C, strain TOR2, stronger effect = lower value 0.99 | locus YLR113W, strain HOG1, stronger effect = lower value 0.966 | locus YLR133W, strain CKI1, stronger effect = lower value 0.96 | locus YLR403W, strain SFP1, stronger effect = lower value 0.921 | locus YML070W, strain DAK1, stronger effect = lower value 0.955 | locus YMR001C, strain CDC5, stronger effect = lower value 0.963 | locus YMR205C, strain PFK2 (second series), stronger effect = lower value 0.975 | locus YMR277W, strain FCP1, stronger effect = lower value 0.964 | locus YNL006W, strain LST8, stronger effect = lower value 0.97 | locus YNL020C, strain ARK1, stronger effect = lower value 0.982 | locus YNL161W, strain CBK1, stronger effect = lower value 0.971 | locus YNL183C, strain NPR1, stronger effect = lower value 0.964 | locus YNL207W, strain RIO2, stronger effect = lower value 0.967 | locus YNL222W, strain SSU72, stronger effect = lower value 0.976 | locus YNL307C, strain MCK1 (second series), stronger effect = lower value 0.952 | locus YOL078W, strain AVO1, stronger effect = lower value 0.963 | locus YOL136C, strain PFK27, stronger effect = lower value 0.952 | locus YOR061W, strain CKA2, stronger effect = lower value 0.951 | locus YOR119C, strain RIO1, stronger effect = lower value 0.97 | locus YOR231W, strain MKK1, stronger effect = lower value 0.986 | locus YOR329C, strain SCD5, stronger effect = lower value 0.972 | locus YPL031C, strain PHO85, stronger effect = lower value 0.94 | locus YPL153C, strain RAD53, stronger effect = lower value 0.946 | locus YPL204W, strain HRR25, stronger effect = lower value 0.963 | locus YPL209C, strain IPL1, stronger effect = lower value 0.974 | locus YPL256C, strain CLN2, stronger effect = lower value 0.959 | locus YPR025C, strain CCL1, stronger effect = lower value 0.968 | locus YPR106W, strain ISR1, stronger effect = lower value 0.986 | locus YPR111W, strain DBF20, stronger effect = lower value 0.98 | strain NNK1, stronger effect = lower value 0.993 | strain TSCII, stronger effect = lower value 0.967
